# Source: PubChem BioAssay
# Insulin prom up: insulin promoter activators in MIN6 cells, imaging, high-content screening, mouse beta cells; MIN6 insulin promoter-GFP reporter; hits give high values; z-score at 5 µM; AID 1625, 2009; hit rate 0.3% among 190,000;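 active means z-score above 3 at 5 µM with at least 500 cells counted in the well; inconclusive means wells under 500 cells, flagged as cytotoxic or low count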
# HCT116 bCat-KO: primary screen for growth suppressors in beta-catenin knockout HCT116 cells (colon tumor, human) | HCT116 beta-catenin knockout viability, CellTiter-Glo, 60 h; hits give low values | viability, % at 10 µM | hit rate 1.5% among 140,000 | AID 818, 2007;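 active means viability at or under a set limit, the compound median less 4 SD, cut at about 6% in these data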;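 further: 0% = Hyamine 1622 control at 20 µM and 100% = untreated cell control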
# INS promoter inh: inhibitors of insulin promoter-driven GFP, primary screen, imaging, TRM-6 cells (human fetal islet line), eGFP reporter, cell count | reporter expression induced with tamoxifen | inhibition, % at 2 µM | hit rate 0.9% among 130,000 | AID 1273, 2008;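 active means inhibition above the mean plus 3 SD, with well images judged a real hit on visual review, cut at about 60% in these data, passing the limit was not always enough; inconclusive means inhibition over the cutoff but images rejected on review; inactive means inhibition not above the cutoff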
# Autophagy mod: autophagy modulators in MEF cells, primary screen, imaging, high-content, MEF GFP-LC3; calls only at 10 µM (by protocol); hit rate 0.98% among 190,000; AID 463193, 2010; MEF GFP-LC3 puncta imaging; test concentration mostly 10 µM;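 active means percentage of spot-positive cells more than 3 SD above its plate mean, without a fluorescence outlier flag or 80% toxicity; inconclusive means no clear call, values can overlap the other calls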;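 further: spot-positive cell cutoff set from DMSO-treated cells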
# PTEN del growth: growth suppression of PTEN-null HCT116, primary screen, cell-based, CellTiter-Glo; HCT116 PTEN-null viability, 60 h; hits give low values; viability, % at 10 µM; hit rate 1.2% among 140,000; AID 827, 2007;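 active means viability at or below a set limit, 4 SD under the median of all tested compounds, cut at about 3.7% in these data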;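 further: PTEN knockout HCT116 line with beta catenin targeted HCT116 as companion control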
# L major viab: Leishmania major promastigote growth inhibition, primary screen; Leishmania major promastigotes, resazurin fluorescence viability; inhibition, % at 10 µM; hit rate 9% among 200,000; in the data active means inhibition above about 50%;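 further: promastigotes grown with compound for 44 hours at 28 °C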
# Active calls of the source: *; i = inactive; ? = inconclusive; / = no result given; + = active, no number. Shown are actives, neighbours in structure and some others; about 9.6% of the full set was active somewhere.
SMILES,Insulin prom up,HCT116 bCat-KO,INS promoter inh,Autophagy mod,PTEN del growth,L major viab
COCCN(C(=O)CC(C)(C)C)c1nnc(-c2cccnc2)s1,/,95,-238,i,94,-3
CCOC(=O)c1c(NC(=O)CSc2nc3cc(Cl)ccc3c(=O)n2Cc2ccco2)sc(C(=O)N(C)C)c1C,-0.55,58,/,i,11,78*
COc1cc(OC)cc(C(=O)OCc2cc3ccccc3[nH]c2=O)c1,1.3,103,71*,i,113,-4
CCCOc1ccc(C(=O)C(CN2CCOCC2)c2ccccc2)cc1 (centres undefined),/,2.6*,47,i,2.1*,100*
CCOC(=O)C1(Cc2ccccc2C(F)(F)F)CCN(C2CCCC2)CC1,0.03,/,-6,i,/,80*
CCCCNc1ccc(S(N)(=O)=O)cc1[N+](=O)[O-],-0.15,92,-38,i,99,46
O=C1/C(=C/c2ccc(N3CCCC3)cc2)NC(=S)N1C1CC1,/,85,-186,+,69,30
Cc1oc2c(cc(NS(=O)(=O)c3ccc4c5c(cccc35)C(=O)N4)c3ccccc32)c1C(=O)OC(C)C,-1,68,-35,i,53,58*
COc1cc(OC)c(C(=O)NCCCN2CCOCC2)cc1OC,/,/,-100,i,/,0
CCOC(=O)c1sc(NS(=O)(=O)c2ccc(C)cc2)nc1C,/,94,3,i,105,-8
COc1ccccc1C1CC(=O)NC(C)=C1C(=O)OCC1CCCO1 (centres undefined),0.3,93,0,i,101,-4
C(=N\c1nccs1)/c1c[nH]c2ccccc12,-0.54,100,-11,i,86,4
COc1ccc(NC(=O)CCC(=O)N/N=C/c2ccncc2)cc1,1,/,/,/,/,/
COc1cc(/C=N/NC(=O)c2nonc2C)ccc1O,0.15,/,11,i,/,0
O=C(CN(Cc1ccccc1)S(=O)(=O)c1ccc2c(c1)OCCO2)Nc1ccc2c(c1)OCCO2,0.29,93,/,i,101,13
CCOc1ccc(C2C(C(=O)c3cccs3)=C(O)C(=O)N2Cc2cccnc2)cc1 (centres undefined),-0.48,/,-50,+,/,-8
O=C(CNC1CCCC1)Nc1ccc(N2CCCCCC2)cc1,0.21,/,/,i,/,85*
O=C(CN1C(=O)c2ccccc2C1=O)Nc1ccc(S(=O)(=O)N2CCOCC2)cc1,1.4,/,/,i,/,1
CCCC(=O)NC(c1ccccc1Cl)c1c(O)ccc2ccccc12 (centres undefined),0.17,61,16,i,49,100*
CCCc1cc(=O)oc2cc(OCC(=O)NCc3cccs3)ccc12,-0.68,102,-27,i,104,71*
Cc1c(N=Cc2cccs2)c(=O)n(-c2ccccc2)n1C,0.99,96,-36,i,98,-3
Cc1ccnc(N2CCN(c3c4c(c(C#N)c5nc6ccccc6n35)CCC4)CC2)c1,/,/,86*,i,/,0
O=C(CSc1ccc(Cl)cc1)Nc1ccc(-c2nc3ccccc3[nH]2)cc1,0.09,80,2,i,51,-6
CCOc1cc(/C=N\Nc2ccc([N+](=O)[O-])cc2)ccc1OCC(=O)Nc1ccc(C)c(C)c1,/,69,-43,+,66,-4
CCCN(Cc1nnc(-c2ccccc2Cl)o1)C(=O)c1cc([N+](=O)[O-])cc([N+](=O)[O-])c1,0.43,/,27,i,/,98*
SMILES,Insulin prom up,HCT116 bCat-KO,INS promoter inh,Autophagy mod,PTEN del growth,L major viab
COc1ccc(S(=O)(=O)N2c3ccccc3OCC2c2ccccc2)cc1 (centres undefined),-0.17,14,/,i,17,26
CCOC(=O)CCCc1ccc(/C(C)=N/NC(=S)NC)cc1,0.54,/,/,/,/,/
CC1(C)C2CCC1(C)C(OCCNCCOC(=O)Nc1ccccc1)C2 (centres undefined),0.56,/,/,/,/,/
CCCCCCCCNC(=S)NCCN1CCCCC1,-0.53,/,-58,i,/,97*
COC(=O)C1=C(N)Oc2cc(C)n(CCCn3ccnc3)c(=O)c2C1c1cccc(Cl)c1 (centres undefined),0.83,/,/,/,/,/
C=CCN(C(=O)c1ccccn1)C(C(=O)NCc1ccccc1)c1ccccc1F (centres undefined),-0.61,/,/,i,/,25
O=S1(=O)C[C@@H](N2CCOCC2)[C@H](N2CCOCC2)C1,/,84,/,i,101,1
CCCCCC(=O)Nc1nc(C)c(-c2csc(Nc3cc(Cl)ccc3OC)n2)s1,-0.76,86,-64,i,64,62*
CCN(CC)CCOc1ccc(Br)cc1,-0.32,89,24,i,93,0
O=C1c2ccccc2C(=O)C12OC2c1ccc(Cl)cc1Cl (centres undefined),0.21,2.6*,21,i,1.7*,33
CC1CC(C)CN(CCOc2cccc(Cl)c2Cl)C1 (centres undefined),-0.04,63,-93,i,61,91*
COc1ccc(-c2nnc(SCC(=O)Nc3sc4c(c3C#N)CCCC4)n2-c2ccccc2)cc1,0.16,3.9*,-231,+,1.7*,-3
Cc1ccc(C2CC(c3ccccc3)=NN2C(=S)Nc2ccccc2)o1 (centres undefined),/,8,30,i,11,69*
Clc1ccc2c(c1)C(N1CCNCC1)Cc1ccccc1S2 (centres undefined),/,1.5*,i,+,1.7*,100*
COC(=O)Cn1c(=O)oc2ccc(C)cc21,-0.66,/,7,i,/,-11
O=C(Nc1ccccc1)C1=C[C@@H](c2csc3ccccc23)C[C@@H](OCc2ccc(CO)cc2)O1,-0.22,/,/,i,/,58*
O=C(NCCCN1CCOCC1)C1(c2ccccc2)CCCC1,0.59,93,44,i,98,36
CC(=O)Nc1ccc(OC(=O)C(CCS(C)(=O)=O)N2C(=O)c3ccccc3C2=O)cc1 (centres undefined),1.3,87,-361,i,100,91*
CSC1=N/C(=C\c2cccc(F)c2)C(=O)S1,-0.31,103,3,i,103,-4
CCOC(=O)C1(C)Oc2cccnc2NC1=O (centres undefined),1.2,/,/,i,/,1
Cc1cc([N+](=O)[O-])nn1Cc1ccc(C(=O)N/N=C/c2ccc(O)cc2O)cc1,0.1,11,67,i,15,95*
NC(=S)NNc1ccnc2cc(Cl)ccc12,-0.41,/,31,i,/,18
CC(C)=CCN1CCN(C/C(Cl)=C/c2ccccc2)CC1CCO (centres undefined),0.22,/,/,/,/,/
CC(C)Cn1nc(NC(=O)C(C)(C)C)c2cc3ccccc3nc21,/,96,/,i,91,20
CCc1ccc(CN2CCCC(CNS(=O)(=O)c3ccc(OC)cc3)C2)cc1 (centres undefined),-0.56,/,/,+,/,84*
CCc1ccc(NC(=O)c2cnc3n(c2=O)CCS3)cc1,-0.3,76,/,i,71,-6
CCOC(=O)C1(CCOc2ccccc2)CCN(Cc2cccc3nonc23)CC1,-0.88,/,17,i,/,87*
